Source: PubChem BioAssay (NCI)
Several values for one entry are separate records, joined by “and”; a condition that tells them apart may be missing. Equal entries are not always repeated. The panel holds about 83,000 compounds, 20% with a hit somewhere; the sample as a whole holds those more often.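 Negative percent growth values reflect cell death: -40 means 40% of the cells present at the start died, and -100 means all died.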 Activity calls are given as the source filed them. Rule for the calls: active = growth percent below 10; inactive = the rest.

Legend:
Assay in all cases: NCI-60 one-dose screen, 48 h (100 = growth as untreated, 0 = no growth, -100 = all killed)
Conditions in all cases: 10 µM unless noted
[1] = system: HL-60(TB) leukemia
[2] = system: UACC-62 melanoma
[3] = system: MCF7 breast
[4] = system: NCI-H226 lung
[5] = system: 786-0 renal
[6] = system: DU-145 prostate
[7] = system: MDA-MB-231 breast
[8] = system: SF-268 CNS
[9] = system: SF-539 CNS
[10] = system: UACC-257 melanoma
[11] = system: PC-3 prostate
[12] = system: LOX IMVI melanoma
[13] = system: SK-MEL-28 melanoma
[14] = system: SK-MEL-2 melanoma
[15] = system: SN12C renal
[16] = system: TK-10 renal
[17] = system: RPMI-8226 leukemia
[18] = system: NCI/ADR-RES ovarian
[19] = system: HCT-116 colon
[20] = system: KM12 colon

## COc1cc2nc(NC3CCC3)nc(NC3CCN(C(C)C)CC3)c2cc1OC
[1]
  growth: 4.58% (active)

## CCOC(=O)C1C(c2ccccc2)C2(C#N)C(=N)OC1(C)C2(C#N)C#N (stereo unspecified)
[2]
  growth: -70.2% [100 µM] (active) and -92.1% [100 µM] (active)
[3]
  growth: -22.3% [100 µM] (active) and -82.1% [100 µM] (active)

## CC(=O)O[C@H]1CCC2C3CCC4=C/C(=N/O)CCC4(C)C3CCC21C (stereo partly specified)
[4]
  growth: 98.1% (inactive)
[5]
  growth: 76.9% (inactive)
[6]
  growth: 93.1% (inactive)
[7]
  growth: 110% (inactive)
[8]
  growth: 75.9% (inactive)
[9]
  growth: 87.6% (inactive)
[10]
  growth: 114% (inactive)
[11]
  growth: 93.6% (inactive)
[2]
  growth: 91.4% (inactive)
[12]
  growth: 93% (inactive)
[13]
  growth: 103% (inactive)
[14]
  growth: 85.4% (inactive)
[15]
  growth: 103% (inactive)
[16]
  growth: 103% (inactive)
[1]
  growth: 23.1% (inactive)
[17]
  growth: 89.4% (inactive)
[18]
  growth: 70.8% (inactive)
[3]
  growth: 110% (inactive)
[19]
  growth: 75.3% (inactive)
[20]
  growth: 78% (inactive)

## CC12CC3OC(=O)C1COC14OC5(C2C1=O)C(O)(CCC1C4CC2OC24CC=CC(=O)C14C)C(=O)OC35C (stereo unspecified)
[2]
  growth: -79.6% [100 µM] (active) and -94.2% [100 µM] (active)
[16]
  growth: 4.16% [100 µM] (active) and -100% [100 µM] (active)
[3]
  growth: -49.7% [100 µM] (active) and -85% [100 µM] (active)

## O=C(O)CN1C(=O)C(Cc2ccccc2)N=C(c2cccc(O)c2)c2ccccc21 (stereo unspecified)
[2]
  growth: 90.1% [30 µM] (inactive)
[16]
  growth: 96% [30 µM] (inactive)
[3]
  growth: 79% [30 µM] (inactive)

## CN1C(=O)C(CCC(=O)O)N=C(c2cccc(O)c2)c2ccccc21 (stereo unspecified)
[2]
  growth: 82% [30 µM] (inactive)
[16]
  growth: 113% [30 µM] (inactive)
[3]
  growth: 89% [30 µM] (inactive)

## C/C=C1\CN2CCC34c5ccccc5N(C)C35OCC4(C(=O)OC)C1CC25 (stereo unspecified)
[2]
  growth: 82.9% [100 µM] (inactive) and -86% [100 µM] (active)
[3]
  growth: 77% [100 µM] (inactive) and -100% [100 µM] (active)

## N#CCN1C(=O)C(CCC(N)=O)N=C(c2ccc(O)cc2)c2cc(Cl)ccc21 (stereo unspecified)
[2]
  growth: 91.5% [30 µM] (inactive)
[3]
  growth: 93.4% [30 µM] (inactive)

## CCCCCN1C(=O)C(CO)N=C(c2cccc(O)c2)c2ccccc21 (stereo unspecified)
[2]
  growth: 81.1% [30 µM] (inactive)
[16]
  growth: 91% [30 µM] (inactive)
[3]
  growth: 91.1% [30 µM] (inactive)

## CC(N)C(Cc1ccccc1)c1ccc(Cl)cc1 (stereo unspecified)
[1]
  growth: 66.5% (inactive)

## O=C1/C=C/[C@@H](O)[C@@H]2C[C@@H](O)C[C@H]2/C=C/CCC[C@H](CO)O1
[1]
  growth: -25.4% (active)
